The supplement of paper PMC3484114
± gives the standard deviation.

test system: OVCAR-3-derived ovarian cancer stem-like cells (spheroids); experiment: cell growth relative to untreated control; higher = more growth (less inhibition); conditions: 2.29 µM; 96 h
Outline: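 After trypsin dissociation, OVCAR-3 spheroid-derived stem-like cells were placed in ultra-low attachment 96-well plates at 50,000 cells/mL in stem cell medium and preincubated for 24 h. Treatment at 2.29 uM followed for 96 h at 37°C, 5% CO2, with 4 replicate wells per compound. A 4 h TOX8 resazurin fluorescence read (ex 560/em 590 nm) gave viability, from which percent growth relative to untreated wells was derived after blank subtraction and Grubbs outlier removal.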

Row | SMILES | cell growth [%]
1 | OC(CBr)C(O)C(O)C(O)CBr (centres undefined) | 11.6 ± 4
2 | CCCCCCCCCCCCCCCCCCOCC(COP(=O)([O-])OCC[N+](C)(C)C)OC (centres undefined) | 93 ± 25
3 | O=C1Nc2c(Cl)cc(Cl)cc2C1=O | 22.4 ± 13
4 | CCS(=O)(=O)Nc1ccc(Nc2c3ccccc3nc3ccccc23)c(OC)c1 | 32.5 ± 9
5 | COC(=O)C1(C)CCCC2(C)c3cc(OC)ccc3C(=O)C(Br)C12 (centres undefined) | 89.4 ± 39
6 | CC1=NC(C(C)C)C(=O)O1 (centres undefined) | 122 ± 74
7 | COC(=O)[C@@H]1[C@H](O)[C@H](C)[C@H](O)[C@H](C)/C=C\C=C(/C)C(=O)Nc2c(C)c(OC(C)=O)c3c(c2O)C(=O)C(C)=C2OCOC(=C23)/C(C)=C/[C@@](C)(O)[C@H](O)[C@@H](C)[C@H]1OC(C)=O | 110 ± 22
8 | CC(C)c1ccc(O)c(=O)cc1 | 66.5 ± 20
9 | CCOC(=O)CCn1ncc(Cl)c(Cl)c1=O | 74.8 ± 21
10 | CC[C@@]1(O)C[C@H](O[C@H]2C[C@H](N(C)C)[C@H](O[C@H]3C[C@H](O)[C@H](O[C@H]4C[C@H](O)[C@H](O)[C@H](C)O4)[C@H](C)O3)[C@H](C)O2)c2c(cc3c(c2O)C(=O)c2c(O)ccc(O)c2C3=O)[C@H]1C(=O)OC | 78.9 ± 26
11 | Cc1c(Cl)ccc2c1NC(=O)C2(O)C(C(=O)c1ccccc1)c1ccccc1 (centres undefined) | 107 ± 48
12 | O=C1Nc2c(Cl)cc(Cl)cc2C1=NN=Cc1ccco1 | 84.3 ± 20
13 | CC(=O)OCc1c2ccccc2c(C)c2c1cc(F)c1ccccc12 | 85.4 ± 9.4
14 | CC(C)CCCC(=O)CCCCCCC(=O)CCN(O)C(=O)C(N)CO (centres undefined) | 136 ± 15
15 | CCSC(=O)N1c2ccc(OC)cc2C=CC1C#N (centres undefined) | 52.9 ± 11
16 | CNc1nc(N(C)C)nc(N(C)C)n1 | 89.9 ± 20
17 | Nc1nc(N)c2cc(Sc3cccc(C(F)(F)F)c3)ccc2n1 | 94.4 ± 24
18 | C[C@H]1O[C@@H](c2ccc3c(c2O)C(=O)C2=C(C3=O)[C@@]3(O)C(=O)C[C@](C)(O)C[C@@]3(O)C=C2)C[C@@H](O)[C@@H]1O | 62.7 ± 8.2
19 | NC(=O)C#CC(N)=O | 55.9 ± 13
20 | COc1nc(N)nc2nc[nH]c12 | 91.9 ± 17

Row | SMILES | cell growth [%]
21 | Oc1[nH]c2ccccc2c1N=Nc1nc(-c2ccc(Br)cc2)cs1 | 81.5 ± 29
22 | CC1=C(C(=O)NCc2ccccc2)C(c2ccccc2O)C(C(=O)NCc2ccccc2)=C(C)N1 | 76.9 ± 12
23 | COC(=O)c1ccc(NCc2cc(O)ccc2O)cc1 | 108 ± 12
24 | C=C1C(=O)OC2/C=C(/CO)[C@@H](OC(C)=O)C[C@H](O)/C(C)=C\[C@@H](OC(=O)[C@@H](C)CC)[C@@H]12 (some centres undefined) | 100 ± 50
25 | COC(=O)c1[nH]c(=S)[nH]c(=O)c1-c1ccc(Cl)cc1 | 37.8 ± 14
26 | CCCN(CCC)C(=S)Sc1nc(C)nc(N2CCN(c3nc(C)nc(SC(=S)N(CCC)CCC)c3[N+](=O)[O-])CC2)c1[N+](=O)[O-] | 107 ± 22
27 | COc1cc(C(C)c2cc3c(cc2OCCO)OCO3)cc(OC)c1OC (centres undefined) | 24.7 ± 6.7
28 | Cc1cccc(Cl)c1NC(=O)/C=C/c1ccccc1 | 102 ± 14
29 | Cc1ccc(N=N/C(=N\NC(=O)c2ccc(C)cc2)c2ccc(N(CCC#N)CCC#N)cc2C)cc1 | 74.4 ± 26
30 | CCN(CC)CCNc1ccc(C)c2sc3ccccc3c(=O)c12 | 77.7 ± 26
31 | O=c1[nH]c2ccc(O)cc2o1 | 80.8 ± 13
32 | CCN(CC)CCOc1ccccc1/C=C/c1noc2ccccc12 | 79.3 ± 18
33 | CN(C)c1ccc(/C=C2\Cc3ccccc3C2=O)cc1Br | 169 ± 23
34 | Cc1nc(Cl)c(C)c(Cl)n1 | 88.2 ± 11
35 | CC[C@H](C)C(=O)O[C@H]1CCC=C2C=C[C@H](C)[C@H](CC[C@@H]3C[C@@H](O)CC(=O)O3)[C@H]21 | 135 ± 25
36 | NC(=O)c1c([N+](=O)[O-])cc(C(F)(F)F)cc1[N+](=O)[O-] | 63.9 ± 13
37 | COc1cc(CC(=O)c2cc3c(cc2-c2ccccc2)OCO3)cc(OC)c1OC | 83.1 ± 25
38 | Cc1ccc2[c](c1)[Sn]([c]1ccccc1)([c]1ccccc1)[c]1cc(C)ccc1N2C | 87.8 ± 12
39 | Cc1ccc(S(=O)(=O)SC/C=C/CSS(=O)(=O)c2ccc(C)cc2)cc1 | 113 ± 25
